Assay results reported in the supplement of paper PMC7724964.

What was measured:
Experiment in all cases: phage ELISA signal ratio (GST-PRM binding over GST background); higher = stronger binding of peptide-phage to the PRM
[1] = target: T1, BTN1A1 285-479 SPRY (domain begin residue: 285, domain end residue: 479), Q13410
T1 chain: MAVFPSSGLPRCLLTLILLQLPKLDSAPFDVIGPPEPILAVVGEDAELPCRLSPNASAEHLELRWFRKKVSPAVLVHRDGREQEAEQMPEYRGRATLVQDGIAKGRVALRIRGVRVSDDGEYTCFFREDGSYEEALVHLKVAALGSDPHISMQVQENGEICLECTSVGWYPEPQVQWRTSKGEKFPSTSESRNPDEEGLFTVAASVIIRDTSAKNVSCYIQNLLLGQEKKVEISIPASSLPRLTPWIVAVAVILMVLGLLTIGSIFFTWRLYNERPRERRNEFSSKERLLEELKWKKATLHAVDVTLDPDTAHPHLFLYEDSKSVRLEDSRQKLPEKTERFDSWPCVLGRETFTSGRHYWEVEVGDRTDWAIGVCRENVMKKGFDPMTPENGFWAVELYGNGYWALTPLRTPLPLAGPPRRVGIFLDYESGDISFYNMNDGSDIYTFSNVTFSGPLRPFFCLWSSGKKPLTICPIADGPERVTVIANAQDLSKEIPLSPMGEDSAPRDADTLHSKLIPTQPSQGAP
Experimental: (§1)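 Phage-displayed random hexadecapeptides (Cys-free, flanked by invariant Gly linkers, fused to the M13 P8 major coat protein) were selected over 5 rounds against GST-fused human PRM domains. Individual clones from rounds 4-5 were tested by phage ELISA, and positive clones binding the target but not GST were sequenced. Values are the ELISA signal ratio of target over background (GST); the background signal is given separately.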

[2] = target: CBX3 109-173 Chromo_shadow (domain begin residue: 109, domain end residue: 173), Q13185
Experimental: as §1

[3] = target: T2, CAPN2 513-700 EF-hand_8 (domain begin residue: 513, domain end residue: 700), P17655
T2 chain: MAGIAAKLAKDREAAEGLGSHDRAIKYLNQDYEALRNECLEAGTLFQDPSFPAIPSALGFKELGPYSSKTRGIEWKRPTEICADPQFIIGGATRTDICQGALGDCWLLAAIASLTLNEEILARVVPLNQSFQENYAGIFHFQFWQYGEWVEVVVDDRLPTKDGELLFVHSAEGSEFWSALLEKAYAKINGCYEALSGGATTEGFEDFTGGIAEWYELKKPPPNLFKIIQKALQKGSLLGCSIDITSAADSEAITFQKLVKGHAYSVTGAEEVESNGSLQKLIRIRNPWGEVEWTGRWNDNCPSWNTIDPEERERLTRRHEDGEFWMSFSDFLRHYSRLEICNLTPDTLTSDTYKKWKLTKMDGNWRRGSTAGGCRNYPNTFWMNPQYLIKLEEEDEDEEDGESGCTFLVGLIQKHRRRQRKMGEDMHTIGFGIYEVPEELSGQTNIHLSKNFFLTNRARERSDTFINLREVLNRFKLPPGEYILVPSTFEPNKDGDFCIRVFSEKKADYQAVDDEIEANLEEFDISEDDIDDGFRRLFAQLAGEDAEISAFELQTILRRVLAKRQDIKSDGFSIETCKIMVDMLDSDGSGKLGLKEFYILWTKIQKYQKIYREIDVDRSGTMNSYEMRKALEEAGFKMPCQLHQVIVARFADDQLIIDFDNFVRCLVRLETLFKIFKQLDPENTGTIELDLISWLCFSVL
Experimental: as §1

CBX3 109-173 Chromo_shadow (domain begin residue: 109, domain end residue: 173), Q13185, sequence (Q13185 whole entry): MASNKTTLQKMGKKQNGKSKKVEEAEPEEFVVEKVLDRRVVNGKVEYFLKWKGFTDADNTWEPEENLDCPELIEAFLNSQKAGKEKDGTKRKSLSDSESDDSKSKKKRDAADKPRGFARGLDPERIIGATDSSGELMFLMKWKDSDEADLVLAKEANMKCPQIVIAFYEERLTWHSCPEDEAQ

## FDFWQAREYHMLNMMA
[1]
  phage ELISA signal ratio: 10.3

## DWQYTYMPDMIPDWVM
[1]
  phage ELISA signal ratio: 20.7

## PKTGEPWHPWIPHWLA
[1]
  phage ELISA signal ratio: 8.34

## SWDHWDEKMTSMVVFM
[1]
  phage ELISA signal ratio: 9.92

## YQMQQWQFSPEIWLNM
[2]
  phage ELISA signal ratio: 7.79

## WHPMDWMEHFQMMPDT
[1]
  phage ELISA signal ratio: 5.73

## GDWEWVERWLEMHLLE
[3]
  phage ELISA signal ratio: 12.6
